High-throughput results from PubChem.
FMDV inh: blocks foot and mouth disease virus | 410,000 tested, 1.2% active | Potency, µM (doses to about 57.9 µM), for inactives: at the top dose activity change, negative = inhibition, actives largely listed as inhibitors | FMDV antiviral cell-based qHTS; calls by dose curve; tested in HEK293T cells; also: read-out not given here; potency is read from the fitted curve at half-maximal effect; nearly all actives have a fitted effect of over 45% in size
Vaccinia Venus: inhibitors of vaccinia virus (Venus reporter); Vaccinia virus Venus reporter expression, fluorescence; Potency, µM (series often up to 36.5 µM), for inactives: at the top dose activity change, negative = inhibition, most hits filed as inhibitors; 330,000 tested, 0.46% active; AID 720580; calls by dose curve; tested in A549 cells; also: potency is read from the fitted curve at half-maximal effect; nearly all actives have a fitted effect of over 30% in size
Vaccinia mCherry: inhibitors of vaccinia virus infection (mCherry reporter signal); 310,000 tested, 0.63% active; Vaccinia virus mCherry reporter infection, fluorescence; Potency, µM (top dose mostly 36.5 µM), inactives show at the highest dose activity change, negative = inhibition, actives largely listed as inhibitors; AID 720579; calls by dose curve; tested in A549 cells; also: potency is read from the fitted curve at half-maximal effect; nearly all actives have a fitted effect of over 35% in size
HCV inhibitor: HCV inhibition; Huh7.5.1 HCVcc-Cre infection, luciferase reporter, 44 h; AID 651820; Potency, µM (titrated, usually from 41.8 µM), for the others: at the top dose activity change, negative = inhibition, usual class: inhibitors; 340,000 tested, 3.4% active; active = well fitted inhibition curve with a large enough effect; inconclusive = small, poorly fitted or top-dose-only effect, or another doubt; inactive = no such curve, though single readings can be large or run the other way; also: potency is read from the fitted curve at half-maximal effect
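After 44 h co-culture of compound, cells and HCVcc-Cre (~0.5 moi), substrate is added for 15 min at room temperature and luciferase measured over 15 sec. Cells were seeded at 1,000/well and pre-cultured 4 h.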
HCMV inh: inhibitors of human cytomegalovirus | HFF cells, HCMV-luciferase reporter, 72 h; active compounds read low | activity change, negative = inhibition, % at 57.5 µM | 410,000 tested, 4.5% active; in the data active = activity change below about -60%; inconclusive = no clear call, values can overlap the other calls; inactive = above about -39%
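Cell-based, HFFs, 1000 cells/well, 16 h 37C; cpds in DMSO + HCMV-luc, MOI 1 PFU/cell; 72 h 37C; OneGlo luminescence after 5 min RT; norm. to buffer vs Salinomycin 10uM.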
* = called active by the depositor; i = inactive; u = inconclusive; x = no result given; + = active, no number; ! = not confirmed by another sample; [ ] = dose if it differs, or a comment. The list is not random: actives were taken first. Their share in the collection is about 7.3%. % is scaled to controls: 0 for no effect and ±100 for the full control effect.

SMILES	FMDV inh	Vaccinia Venus	Vaccinia mCherry	HCV inhibitor	HCMV inh
O=C1COc2ccc(-c3cc(-c4ccccc4)c4c(n3)-c3cc(Cl)ccc3OC4)cc2N1	-10.1%	-6.8%	3.5%	x	17.3
Clc1ccc2nc(C(Cl)(Cl)Cl)[nH]c2c1	-22.5%	-15.2%	i	x	1.1
O=C(CSC1=NCCS1)N1CCN(c2ccc(Cl)cc2)CC1	u	-29.1%	u	u	-81.9*
c1ccc(-c2cc(CSc3nc4ccccc4[nH]3)on2)cc1	u	u	x	3.98µM*	u
CCN(CC)CCn1c(=N)n(CC(=O)c2ccc(Br)s2)c2ccccc21	-24.7%	-27.7%	u	-87.7%	-97.4*
COc1ccc(-c2nn3c(=O)cc(CN4CCN(C(=O)Nc5ccc(C)c(Cl)c5)CC4)nc3s2)cc1	0.0%	-9.0%	-12.0%	x	12.8
S=C(NNc1ccnc2cc(Cl)ccc12)Nc1ccc(Cl)cc1Cl	u	x	x	5.62µM*	0.0
Cc1cc(O)cc(O)c1C(=O)Cc1ccccc1	0.0%	-22.5%	-27.0%	9.4%	-70.6*
CCN1CCN(c2ncnc3scc(-c4ccc(C)c(C)c4)c23)CC1	-13.0%	-2.7%	-5.9%	u	-66.8*
COc1ccc(NC(=O)C2CCN(c3cnccn3)CC2)cc1Cl	-9.3%	-6.8%	-7.4%	-9.4%	-60.2*!
CC(C)(C)c1cc(C(=O)N/N=C/c2cc3c(cc2Br)OCO3)n[nH]1	-20.6%	x	x	11.2µM*	7.0
O=C(Nc1ccc2nc(SCC(=O)N3CCc4ccccc43)sc2c1)c1ccc(Cl)cc1	5.6%	-29.7%	u	x	-93.1*
Cc1sc2ncnc(N(C)Cc3ccco3)c2c1C	22.4µM*	-18.2%	x	u	-70.8*
Cc1csc(NC(=O)CCn2c(=O)oc3ccccc32)n1	11.1%	x	x	-0.8%	5.4
CN(C)c1cccc(Nc2nccc3[nH]c(-c4ccsc4)cc23)c1	x	x	x	x	-8.2
Cc1cccc(OCCCN2CCCCCC2)c1	x	-13.4%	-18.9%	31.6µM*	28.4
CCOC(=O)c1sc(=S)n(-c2ccc(OC)cc2)c1C	-13.8%	-7.5%	i	4.9%	25.0
CN(Cc1ccc(C(C)(C)C)cc1)C(=O)c1ccc2c(c1)OCO2	-19.5%	0.2%	-5.5%	u	-18.3
CCN(C)C1CN(Cc2cn(Cc3ccc(C(F)(F)F)cc3)nn2)S(=O)(=O)C1 (centres undefined)	-15.2%	-5.0%	-5.8%	x	-22.2
COc1ccc(C(=O)N2CCC3(CC2)CN(Cc2ccc(C#N)cc2)C3)cc1	-13.8%	x	x	x	x
CCC(=O)N1CCN(c2ccc(NC(=O)c3cc4ccccc4o3)cc2Cl)CC1	8.91µM*	11.2µM*	u	11.2µM*	-103.6*
COCCn1c(=O)c(-c2ccccc2)nc2cnc(OC)nc21	-15.9%	x	x	x	x
Cc1ccc([N+](=O)[O-])cc1-c1ccc(/C=C(\C#N)c2[nH]nc(N)c2C#N)o1	-24.7%	u	10µM*	u	u
CCc1cccc(NC(=O)C2CCCN(c3ncnc4c3nc3n4CCCCC3)C2)c1 (centres undefined)	u	u	i	11.2µM*	u
C=C(C(=O)c1ccccc1)C(c1ccccc1)C(C)C(=O)c1ccccc1 (centres undefined)	u	u	u	4.3%	-88.8*
SMILES	FMDV inh	Vaccinia Venus	Vaccinia mCherry	HCV inhibitor	HCMV inh
Cc1ccc2[nH]c3c(N4CCOCC4)ncnc3c2c1	-29.0%	-19.5%	-26.1%	u	u
Cc1ccc(N/N=C/c2ccc3c(c2)OCCO3)cc1Cl	24.5%	-8.8%	-23.0%	-4.6%	-28.9
COc1ccc(N2CC(O)(c3ccc(OC(F)F)cc3)[N+]3=C2CCCC3)cc1 (centres undefined)	-25.3%	-0.6%	-14.9%	6.4%	-33.0
O=C(N/N=C/c1ccncc1)c1cc(Br)ccc1OCc1ccccc1	-15.9%	-11.3%	i	8.91µM*	-22.3
Cc1ccc(C)c(S(=O)(=O)N2CCN(C(=O)C3CCN(c4ncnc5sc(C)c(C)c45)CC3)CC2)c1	u	-18.6%	-1.9%	11.2µM*	-67.3*
COc1ccc2c(c1)OC[C@H]1[C@H]2N2C(=O)[C@H](C)NC(=O)[C@@]2(C)[C@H]1c1ccccc1	-3.7%	-6.7%	i	-0.2%	-91.1*
Cc1sc(NC(=O)c2sc3nc4c(C)cccc4cc3c2N)c(C#N)c1C	0.7%	14.1%	1.9%	u	-10.1
COc1ccc(Sc2nnc(Cc3ccccc3)c3ccccc23)cc1	u	-20.1%	-6.4%	x	-88.9*
CCCCN(Cc1ccccc1)S(=O)(=O)c1cc(Br)cc2c1N(C(C)=O)C(C)C2 (centres undefined)	-21.9%	-21.5%	-30.0%	5.01µM*	-64.7*
O=C(c1cccs1)c1no[n+]([O-])c1C(=O)c1cccs1	15.8µM*	u	i	10µM*	x
CC(C)N1C(=O)c2ccccc2NC(=O)C1C(=O)NCc1ccccc1 (centres undefined)	0.4%	-22.4%	-14.2%	x	18.0
CCOC(=O)[C@]12CCCC=C1N(Cc1ccc3c(c1)OCO3)C(=O)[C@H](CC(=O)NCc1cccc(C(F)(F)F)c1)C2	-14.5%	u	u	x	-65.2*
CN(CC1CCCO1)S(=O)(=O)c1ccc(C(=O)Nc2nc(-c3ccccn3)cs2)cc1 (centres undefined)	28.2µM*	u	u	4.47µM*	x
Cc1c(Cl)cccc1NC(=S)NCc1ccc(Cl)cc1	1.1%	-10.5%	-23.2%	-10.4%	u
COc1ccc(OC)c(NC(=O)CSc2ccc(-c3sc(C)nc3C)nn2)c1	u	-8.1%	-8.3%	x	6.7
CCN(CC)c1ccc(/C=C2/C(=O)ON=C2C)cc1	21.0%	x	x	2.7%	-64.7*
COc1cc(N2CCC(O)CC2)ccc1Nc1nnc(Cl)c(Nc2ccccc2S(C)(=O)=O)n1	20µM*	u	u	u	x
Cc1ccccc1NC(=O)C(=Cc1ccc(C(=O)O)cc1)C(=O)Nc1ccccc1C	5.62µM*	u	u	u	-98.7*
CCOc1ccc(NC(=S)NNc2ccnc3cc(Cl)ccc23)cc1	u	-12.0%	-3.9%	3.16µM*	54.4
Cn1nnc2c(N3CCN(Cc4ccccc4)CC3)ncnc21	x	-19.0%	-26.2%	x	x
Cc1nnc(SCC(=O)c2c(N)n(Cc3ccccc3)c(=O)n(C)c2=O)n1C	-7.9%	-4.6%	-17.5%	12.7%	-33.1
Cc1noc(-c2ccccc2)c1-c1ccccc1[N+](=O)[O-]	x	x	x	x	-100.5*
CCN(Cc1ccccc1)Cc1c(O)ccc2c(=O)c(-c3ccc(Cl)cc3)coc12	10.5%	-8.6%[7.34 µM]	-6.8%[7.34 µM]	x	12.9
CCC(C)Nc1nc(-c2ccccn2)nc2ccccc12 (centres undefined)	u	x	x	u	-99.0*
